# Measured values: PubChem BioAssay
# Some of the results follow. The source made the active and inactive calls. Rule as the data show it, unless noted: active = activity above about 50%; inactive = the rest.
# Tests used:
# [1] = target: Tumor necrosis factor receptor superfamily member 10B (Homo sapiens) (UniProt O14763); assay: caspase-8 TRAIL sensitization, hit retest, confirmation, cell-based, NB7+caspase-8, with/without TRAIL, luminescence panel (AID 651596); conditions: NB7 neuroblastoma + caspase-8, TRAIL sensitization, luminescence viability, with TRAIL, mean of runs, at 10 µM, stronger effect = higher value
# [2] = as above; conditions: NB7 neuroblastoma + caspase-8, without TRAIL, luminescence viability, without TRAIL, mean of runs, at 10 µM
# [3] = target: Tumor necrosis factor receptor superfamily member 10B (Homo sapiens) (UniProt O14763); assay: TRAIL sensitizers in caspase-8 expressing neuroblastoma cells, dose response, NB7 cells plus caspase-8, luminescence, panel (AID 652002); conditions: NB7 neuroblastoma +caspase-8, TRAIL sensitization, luminescence viability, NB7+Caspase-8, with TRAIL, run 1; at 12.5 µM (top of the series)
# [4] = target: Tumor necrosis factor receptor superfamily member 10B (Homo sapiens) (UniProt O14763); assay: as above; conditions: NB7 neuroblastoma +caspase-8, TRAIL sensitization, luminescence viability, NB7+Caspase-8, with TRAIL, run 2; at 12.5 µM (top of the series)
# [5] = as above; conditions: NB7 neuroblastoma +caspase-8, no TRAIL, compound-alone cytotoxicity counter-screen, luminescence viability, NB7+Caspase-8, run 1; at 12.5 µM (top of the series) unless noted
# [6] = as above; conditions: NB7 neuroblastoma +caspase-8, no TRAIL, compound-alone cytotoxicity counter-screen, luminescence viability, NB7+Caspase-8, run 2; at 12.5 µM (top of the series) unless noted
# [7] = target: COP9 signalosome complex subunit 5 (Homo sapiens) (UniProt Q92905); assay: Csn5 deneddylation inhibitors, confirmation, biochemical, fluorescence polarization, single concentration, SCF-Nedd8OG substrate (AID 720654; in the data active = inhibition above about 50%;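 also: 0% = DMSO with enzyme and 100% = no enzyme wells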); conditions: Csn5 deneddylation of SCF-Nedd8OG, 90 min, at 16.6 µM, stronger effect = higher value
# [8] = target: 72 kDa type IV collagenase (Homo sapiens) (UniProt P08253); assay: MMP-2 protease inhibition counter-screen, confirmation, counter-screen for CSN deneddylation inhibitor project, biochemical, fluorescence, single concentration (AID 720655;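 active = corrected plate-normalized z-score of 5 or more, or -5 or less, or inhibition of 15% or more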;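 also: plate controls were DMSO wells with enzyme for no effect and buffer wells lacking MMP-2 for full effect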); conditions: recombinant MMP-2, FRET substrate fluorescence, 60 min; at 16.6 µM
# [9] = target: Prothrombin (Bos taurus) (UniProt P00735); assay: bovine thrombin inhibition counter-screen, confirmation, counter-screen for CSN deneddylation inhibitor project, biochemical, fluorescence polarization, single concentration (AID 720656;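 active = inhibition at or above a set limit, with a fluorescence interference ratio between 0.5 and a set maximum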); conditions: bovine thrombin cleavage of Ub4-pepOG, at 16.6 µM, stronger effect = higher value
# Prothrombin (Bos taurus), sequence (P00735 whole entry, looked up): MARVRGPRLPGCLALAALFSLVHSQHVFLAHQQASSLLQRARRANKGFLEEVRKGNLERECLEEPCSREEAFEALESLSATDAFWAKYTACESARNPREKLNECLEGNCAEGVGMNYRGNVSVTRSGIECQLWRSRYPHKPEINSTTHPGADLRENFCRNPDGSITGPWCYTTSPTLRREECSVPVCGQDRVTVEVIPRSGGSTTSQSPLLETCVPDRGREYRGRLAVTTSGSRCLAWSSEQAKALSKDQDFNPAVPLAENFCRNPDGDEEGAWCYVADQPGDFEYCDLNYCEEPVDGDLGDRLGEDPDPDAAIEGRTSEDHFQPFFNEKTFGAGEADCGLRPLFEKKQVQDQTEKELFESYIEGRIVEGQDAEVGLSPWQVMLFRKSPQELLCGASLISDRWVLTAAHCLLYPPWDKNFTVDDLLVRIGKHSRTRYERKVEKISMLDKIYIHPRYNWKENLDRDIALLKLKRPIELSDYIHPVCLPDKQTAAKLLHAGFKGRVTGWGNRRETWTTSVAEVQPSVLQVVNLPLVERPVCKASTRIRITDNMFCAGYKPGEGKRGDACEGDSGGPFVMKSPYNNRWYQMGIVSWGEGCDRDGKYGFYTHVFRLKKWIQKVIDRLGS
# Tumor necrosis factor receptor superfamily member 10B (Homo sapiens), sequence (O14763 whole entry, looked up): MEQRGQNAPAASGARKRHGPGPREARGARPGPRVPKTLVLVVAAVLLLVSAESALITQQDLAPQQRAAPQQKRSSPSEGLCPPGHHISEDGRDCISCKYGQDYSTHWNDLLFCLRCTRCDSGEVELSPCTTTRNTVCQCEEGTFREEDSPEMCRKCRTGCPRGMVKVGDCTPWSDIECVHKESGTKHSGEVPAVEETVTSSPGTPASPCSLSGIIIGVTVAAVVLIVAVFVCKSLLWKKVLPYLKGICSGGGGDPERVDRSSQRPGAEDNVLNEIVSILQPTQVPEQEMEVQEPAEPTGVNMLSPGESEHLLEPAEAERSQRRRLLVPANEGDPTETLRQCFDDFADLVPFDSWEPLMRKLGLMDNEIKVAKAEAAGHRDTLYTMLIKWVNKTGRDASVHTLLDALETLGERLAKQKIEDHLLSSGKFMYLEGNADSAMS
# 72 kDa type IV collagenase (Homo sapiens), sequence (P08253 whole entry, looked up): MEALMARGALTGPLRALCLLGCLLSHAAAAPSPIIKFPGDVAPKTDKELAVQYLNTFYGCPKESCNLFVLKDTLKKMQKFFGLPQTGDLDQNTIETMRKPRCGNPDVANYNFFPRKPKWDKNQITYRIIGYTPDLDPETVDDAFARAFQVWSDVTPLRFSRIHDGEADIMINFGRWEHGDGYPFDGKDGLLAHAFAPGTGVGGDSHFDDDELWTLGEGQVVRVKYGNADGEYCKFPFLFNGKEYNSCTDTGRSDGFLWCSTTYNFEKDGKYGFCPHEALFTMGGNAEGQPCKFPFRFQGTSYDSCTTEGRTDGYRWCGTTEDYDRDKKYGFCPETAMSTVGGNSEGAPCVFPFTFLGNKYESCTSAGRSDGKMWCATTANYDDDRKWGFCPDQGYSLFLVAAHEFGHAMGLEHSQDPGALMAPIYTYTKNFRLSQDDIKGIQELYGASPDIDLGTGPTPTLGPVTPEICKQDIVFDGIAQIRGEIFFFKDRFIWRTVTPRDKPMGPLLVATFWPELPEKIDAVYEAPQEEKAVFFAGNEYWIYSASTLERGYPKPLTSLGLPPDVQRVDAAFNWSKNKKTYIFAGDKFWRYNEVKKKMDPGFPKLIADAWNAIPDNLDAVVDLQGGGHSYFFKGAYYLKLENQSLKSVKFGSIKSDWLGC
# COP9 signalosome complex subunit 5 (Homo sapiens), sequence (Q92905 whole entry, looked up, one chain of several): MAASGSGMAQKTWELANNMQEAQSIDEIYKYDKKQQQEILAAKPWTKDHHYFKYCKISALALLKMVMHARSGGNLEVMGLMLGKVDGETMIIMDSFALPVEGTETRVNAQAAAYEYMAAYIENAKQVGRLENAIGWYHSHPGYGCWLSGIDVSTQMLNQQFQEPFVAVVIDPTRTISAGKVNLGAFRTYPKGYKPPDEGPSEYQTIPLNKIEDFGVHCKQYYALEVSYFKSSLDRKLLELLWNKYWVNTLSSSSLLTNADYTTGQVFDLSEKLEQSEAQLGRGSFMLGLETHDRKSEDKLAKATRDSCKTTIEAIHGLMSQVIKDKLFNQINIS
SMILES,activity [1],activity [2],"activity, % sensitization [3]","activity, % sensitization [4]","activity, % sensitization [5]","activity, % sensitization [6]",inhibition [7],inhibition [8],inhibition [9]
Cc1ccn2cc(C(=O)Nc3ccc4c(c3)OCCO4)nc2c1,58.2%,50.8%,38.4%,40.7%,47.9%,50.7%,–,–,–
COc1cc(/C=C2/C(=O)NN(c3cccc(Cl)c3)C2=O)cc(Br)c1O,–,–,–,–,–,–,27.3% (inactive),-17.1% (inactive),36.3% (active)
O=C(NC(=O)c1ccccc1)Nc1ccccc1,54.2%,49.9%,28.7%,6.32%,7.63%,-8.56%,–,–,–
O=C(CSc1nc2ccccc2c(=O)[nH]1)Nc1nc(-c2ccc(Br)cc2)cs1,–,–,–,–,–,–,105% (active),16.9% (active),-37.2% (inactive)
CC(C)C[C@H](NC(=O)c1nc[nH]c1C(=O)N[C@@H](CC(C)C)C(=O)OCc1ccccc1)C(=O)OCc1ccccc1,71.4%,38.8%,-20.3%,9.61%,0.235%,-15.4%,–,–,–
O=C1CCCc2nc(N3CCc4ccccc43)ncc21,45.5%,25.6%,22.4%,-9.35%,0.829%,-3.85%,–,–,–
COc1ccc(-c2nc(-c3ccc(NC(=O)c4ccncc4)cc3)no2)cc1OC,70.5%,47.2%,-12.9%,-17.5%,2.44%,-14.5%,–,–,–
CC(C)(C)C1C/C(=C/c2ccco2)C(=O)/C(=C/c2ccco2)C1 (stereo not given),–,–,–,–,–,–,71.5% (active),1.32% (inactive),10.1% (inactive)
CS(=O)(=O)c1ccc2c(c1)SC1=NC(=O)/C(=C/c3ccco3)C(=N)N12,–,–,–,–,–,–,50% (inactive),4.65% (inactive),41.6% (active)
Cc1ccc(-c2nn(-c3ccccc3)cc2/C=C2\SC(=S)N(CCCCCC(=O)O)C2=O)o1,–,–,–,–,–,–,–,-170% (active),-24.4% (inactive)
O=C(O)C(c1ccccc1)N1C(=O)/C(=C\c2ccc(-c3cccc(Cl)c3)o2)SC1=S (stereo not given),–,–,–,–,–,–,14.6% (inactive),-20.6% (inactive),51.9% (active)
CN(C)CCCN(C(=O)c1ccc(S(=O)(=O)N2CCCc3ccccc32)cc1)c1nc2ccc(F)cc2s1,55.7%,52.9%,-21.5%,18.8%,-8.84%,17.9%,–,–,–
Cn1c(=O)c2c(SCC(=O)Nc3ccccc3F)nc(C3CC3)nc2n(C)c1=O,50.8%,44.9%,-6.81%,-10.3%,-1.87%,-25.4%,–,–,–
CCOC(=O)C(=C1Nc2ccccc2N1)n1c(-c2cccnc2)nc2ccccc21,55.9%,52%,44.5%,36.8%,-4.97%,41.7%,–,–,–
